Giardia FBPA inh: blocks Giardia fructose-bisphosphate aldolase activity; 0.71% of 290,000 active; AID 2451; A8B2U2; purified Giardia FBPA; Potency, µM (doses to about 59.6 µM), for the others: top-dose activity, negative = inhibition, actives largely listed as inhibitors; note: potency is the fitted concentration of half-maximal effect; % is set by controls: 0 for no effect and ±100 for the full control effect; nearly all actives have a fitted effect of over 55% in size
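40 nM FBPA preincubated 10 min at RT with compound (up to 57.5 uM final), then substrate plus GAPDH/TPI/NAD/arsenate coupling and diaphorase/resazurin added. Fluorescence read after 20 min at RT, 525/598 nm.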
Sm TGR inh: blocks Schistosoma mansoni thioredoxin glutathione reductase. 3% of 360,000 active. purified TGR, DTNB reduction, TNB absorbance 405 nm. Potency, µM (series often up to 114 µM), for the others: top-dose activity change, negative = inhibition, actives largely listed as inhibitors. AID 485364; note: potency is the fitted concentration of half-maximal effect; % is set by controls: 0 for no effect and ±100 for the full control effect; nearly all actives have a fitted effect of over 60% in size
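First, TGR (20 nM dispensed) and NADPH were mixed with compound. Second, a 15 min room-temperature incubation followed. Third, further NADPH and then DTNB were added to start the reaction. Finally, TNB absorbance was monitored kinetically.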
CHX counter: counter-screen for Shiga toxin inhibitors: cycloheximide protein synthesis inhibition. cell reporter, cycloheximide protein synthesis inhibition counterscreen. max response, %. 12% of 300,000 active. AID 2314; in the data active = max response mostly above about 13%, no sharp cut-off; inactive = mostly below about 14%; note: read at 38.3 µM for the half of the compounds with a filed dose; 0% is about no effect
TbPYK inhibitor: inhibitors of Trypanosoma brucei pyruvate kinase. Potency, µM (top dose mostly 76.8 µM), inactives show top-dose activity, negative = inhibition, actives largely listed as inhibitors. Q57TT1. TbPYK enzyme, Kinase-Glo Plus ATP luminescence, 45 min. 0.12% of 410,000 active; note: potency is the fitted concentration of half-maximal effect; % is set by controls: 0 for no effect and ±100 for the full control effect; nearly all actives have a fitted effect of over 50% in size
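ADP (130 uM final) triggers the TbPYK reaction after compound addition; incubation is 45 min at room temperature. Kinase-Glo Plus is then added and luminescence imaged. Normalized data are fitted to concentration-effect curves.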
Shiga toxin inh: blocks Shiga toxin action in Vero cells. inhibition, % at 38.7 µM. AID 2315. 9.2% of 290,000 active. Vero cells, Shiga toxin protein synthesis inhibition reporter; in the data active = inhibition mostly above about 28%, no sharp cut-off; inactive = mostly below about 43%; note: 0% is about no effect
LmPK inh: inhibitors of Leishmania mexicana pyruvate kinase | Q27686 | 0.37% of 290,000 active | Potency, µM (series often up to 57.5 µM), for the others: at the highest dose activity change, negative = inhibition, actives largely listed as inhibitors | purified LmPK, Kinase-Glo ATP luminescence, 1 h; note: potency is the fitted concentration of half-maximal effect; % is set by controls: 0 for no effect and ±100 for the full control effect
Target sequence (Q27686 whole entry, looked up): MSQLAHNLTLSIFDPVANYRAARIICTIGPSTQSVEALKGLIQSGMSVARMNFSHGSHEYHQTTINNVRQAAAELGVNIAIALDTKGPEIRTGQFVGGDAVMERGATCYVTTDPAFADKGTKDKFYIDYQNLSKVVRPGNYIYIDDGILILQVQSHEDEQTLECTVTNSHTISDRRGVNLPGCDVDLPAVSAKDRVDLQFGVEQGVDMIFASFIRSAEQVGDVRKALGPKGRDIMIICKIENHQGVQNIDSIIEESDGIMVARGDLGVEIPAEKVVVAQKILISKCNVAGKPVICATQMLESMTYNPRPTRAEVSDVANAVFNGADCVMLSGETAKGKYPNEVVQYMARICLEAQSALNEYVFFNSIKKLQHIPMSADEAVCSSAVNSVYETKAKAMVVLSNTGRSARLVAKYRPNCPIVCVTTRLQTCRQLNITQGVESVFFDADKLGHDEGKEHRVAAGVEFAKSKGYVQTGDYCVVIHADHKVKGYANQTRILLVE
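Kinase-Glo luminescence read after 1 h RT reaction of 0.1 nM LmPK with 0.5 mM PEP and 0.1 mM ADP. Activity scaled between uninhibited and enzyme-free controls.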
An asterisk follows results filed as active. Only a selection was taken, and hits are over-represented in it overall. Unless noted, calls come from the whole dose curve; as a rule, active = well fitted curve in the direction sought with a large enough effect; inconclusive = small, poorly fitted or top-dose-only effect, or another doubt; inactive = no such curve, though single readings can be large; an effect the other way counts as inactive or inconclusive.

For CCOC(=O)c1cc2c(=O)n3ccccc3nc2n(Cc2ccco2)c1=NC(=O)c1cccnc1 the results were Giardia FBPA inh -4.9%, Sm TGR inh 22.4µM*, CHX counter -2.6, TbPYK inhibitor inconclusive, Shiga toxin inh -21.8 and LmPK inh -0.6%.
Screening C/C(=N/NC(=O)c1ccoc1C)c1ccc(N2CCOCC2)cc1 returned Giardia FBPA inh 1.9%, Sm TGR inh -0.4%, CHX counter 62.4*, TbPYK inhibitor -2.7%, Shiga toxin inh 114.7* and LmPK inh 0.1%.
Screening CSc1nc(-c2ccccc2)nn1S(=O)(=O)c1ccccc1 returned Giardia FBPA inh 6.8%, Sm TGR inh -2.1%, CHX counter 17.5*, TbPYK inhibitor -11.8%, Shiga toxin inh 35.3 and LmPK inh 4.3%.
Cc1nn(-c2ccccc2)c2sc(C(=O)N3CCc4ccccc4C3)cc12 was read as Giardia FBPA inh -3.5%, Sm TGR inh -15.9%, CHX counter -0.9, TbPYK inhibitor -0.2%, Shiga toxin inh -3.1 and LmPK inh 0.7%.
For CCOC(=O)c1ccc(N2C(=O)CC(N3CCC(C#N)(c4ccccc4)CC3)C2=O)cc1 (configuration not stated) the results were Giardia FBPA inh -1.6%, Sm TGR inh 44.7µM*, CHX counter -3.5, TbPYK inhibitor -6.1%, Shiga toxin inh -13.9 and LmPK inh 5.9%.
Screening O=C(Nc1nc2ccccc2s1)c1cc(-c2ccco2)nc2ccccc12 returned Giardia FBPA inh 2.4%, Sm TGR inh -33.5%, CHX counter 49.6*, TbPYK inhibitor -6.4%, Shiga toxin inh 60.4* and LmPK inh 0.6%.
For Cc1cn([C@H]2C[C@H](O)[C@@H](CCC(=O)NCc3ccccc3)O2)c(=O)[nH]c1=O the results were TbPYK inhibitor -5.5%.
For O=C(Nc1cc(F)ccc1F)C1CCN(C(=O)c2cnn(-c3ccccc3)c2-n2cccc2)CC1 the results were Sm TGR inh 3.6% and TbPYK inhibitor -7.5%.
For O=C(OCC#CCSc1nc2ccccc2o1)c1cc2ccccc2o1 the results were Giardia FBPA inh -0.1%, Sm TGR inh -0.4%, CHX counter 15.2*, TbPYK inhibitor 3.0%, Shiga toxin inh 31.7 and LmPK inh 3.3%.
CC1=C(C(=O)Nc2ccccc2)C(c2cccc(O)c2)n2nc(-c3ccccc3Cl)nc2N1 (configuration not stated) was read as Sm TGR inh 0.2% and TbPYK inhibitor 1.1%.
Screening O=C(O)c1cc(-n2[nH]c(=O)c3ccccc3c2=O)ccc1Cl returned Giardia FBPA inh 4.4%, Sm TGR inh -5.6%, CHX counter 43.5*, TbPYK inhibitor 2.0%, Shiga toxin inh 148.4* and LmPK inh 3.2%.
For CCOC(=O)c1cccc(NC(=O)c2cnc(N3CCCCC3)c3ccccc23)c1 the results were Sm TGR inh 1.8% and TbPYK inhibitor -3.2%.
`CCSc1nnc(NC(=O)CC(C)C)s1` gave Giardia FBPA inh 8.9%, Sm TGR inh 7.1%, CHX counter 18.4*, TbPYK inhibitor 0.8%, Shiga toxin inh 27.9 and LmPK inh -6.4%.
`COc1ccc(C(C)NC(=O)Cc2cccs2)cc1OC` (configuration not stated) gave Sm TGR inh 8.9%, CHX counter -5.3, TbPYK inhibitor 0.4%, Shiga toxin inh -11.7 and LmPK inh -6.1%.
`Cc1ccc(N(Cc2cccs2)C(=O)c2ccc(OC(C)C)cc2)cc1` gave Sm TGR inh -8.0% and TbPYK inhibitor 0.4%.
COc1ccc(CCNC(=O)c2ccc(Cl)cc2)cc1 was read as Giardia FBPA inh 0.5%, Sm TGR inh -15.2%, CHX counter 10.3, TbPYK inhibitor -9.5%, Shiga toxin inh -7.8 and LmPK inh 1.8%.
Screening Cc1ccc(/C(=N/Nc2nc3ccccc3s2)C2=C(O)c3ccccc3C2=O)cc1 returned Giardia FBPA inh -5.5%, Sm TGR inh -1.0%, CHX counter 18.7, TbPYK inhibitor 6.4%, Shiga toxin inh 43.7* and LmPK inh 5.0%.
`CCNc1c(NC(=O)c2ccccc2OCC)c(=O)oc2ccccc12` gave Sm TGR inh -5.6% and TbPYK inhibitor -3.3%.

Screening data from PubChem BioAssay.
